Assay results as given in PubChem BioAssay (EPA / NIEHS).
Where “and” joins values, the source holds several entries; their conditions need not be identical. Identical values can stand only once. Results filed as inconclusive are left out. Where a structure was tested more than once in an assay, its records may differ in their call. Calls of active or inactive are those of the source. How the source made its calls, unless noted: active means hit-call score of the fitted dose curve at least 0.9, where 1 is the maximum; inactive means score below 0.9.

Experiments:
[1] = target: Ratio of Nucleoli Translocation and Cytoplasm, AR (gene 367) (UniProt P10275); assay: UPITT_HCI_U2OS_AR_TIF2_Nucleoli_Cytoplasm_Ratio_Antagonist: University of Pittsburgh U2OS Androgen Receptor-Transcriptional Intermediary Factor 2 (AR-TIF2) Antagonism High Content Imaging Assay for Ratio of Nucleoli Translocation and Cytoplasm (AID 2283999; active means hit-call score of the fitted dose curve at least 0.9, where 1 is the maximum;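 further: antagonists lower the DHT-driven ratio of nucleolar to cytoplasmic red signal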)
Ratio of Nucleoli Translocation and Cytoplasm, AR (gene 367), sequence (P10275 whole entry, looked up, the tested form may be a part): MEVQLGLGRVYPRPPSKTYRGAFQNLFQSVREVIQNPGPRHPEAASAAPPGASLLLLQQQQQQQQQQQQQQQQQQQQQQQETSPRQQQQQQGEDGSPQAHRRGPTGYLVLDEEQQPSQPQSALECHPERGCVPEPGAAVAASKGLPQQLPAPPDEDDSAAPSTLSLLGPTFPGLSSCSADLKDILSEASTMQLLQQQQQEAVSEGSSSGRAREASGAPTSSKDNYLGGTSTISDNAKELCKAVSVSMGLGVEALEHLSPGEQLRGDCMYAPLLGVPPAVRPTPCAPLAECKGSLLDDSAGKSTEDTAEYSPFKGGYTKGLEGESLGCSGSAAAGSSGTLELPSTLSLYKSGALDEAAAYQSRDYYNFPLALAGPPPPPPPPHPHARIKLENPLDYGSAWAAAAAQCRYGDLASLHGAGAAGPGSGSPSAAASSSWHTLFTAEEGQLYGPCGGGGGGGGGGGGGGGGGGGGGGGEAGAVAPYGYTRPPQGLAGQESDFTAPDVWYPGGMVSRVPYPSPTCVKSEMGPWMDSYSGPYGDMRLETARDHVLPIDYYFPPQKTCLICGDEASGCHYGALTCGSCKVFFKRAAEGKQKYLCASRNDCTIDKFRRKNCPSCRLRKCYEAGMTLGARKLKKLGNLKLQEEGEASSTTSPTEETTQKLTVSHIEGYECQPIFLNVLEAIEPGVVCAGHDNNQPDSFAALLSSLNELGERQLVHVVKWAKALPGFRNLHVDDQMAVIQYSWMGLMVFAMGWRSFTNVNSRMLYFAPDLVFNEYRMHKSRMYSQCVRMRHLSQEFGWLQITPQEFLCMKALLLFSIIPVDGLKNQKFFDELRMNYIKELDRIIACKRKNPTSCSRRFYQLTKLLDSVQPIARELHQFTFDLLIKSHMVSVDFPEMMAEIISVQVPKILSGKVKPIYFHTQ
In short: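 Human osteosarcoma U2OS line, AR fused to RFP, coactivator TIF2 fused to GFP. Cpds 20 uM final, 0.2% DMSO (screen); 0.195–50 uM final, 0.5% DMSO (CRC). Endpoint: nucleoli/cytoplasm red signal ratio, DHT as baseline, loss-of-signal antagonist mode.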

[2] = target: Ratio of Nucleoli Translocation and Cytoplasm, AR (gene 367) (UniProt P10275); assay: UPITT_HCI_U2OS_AR_TIF2_Nucleoli_Cytoplasm_Ratio_Agonist: University of Pittsburgh U2OS Androgen Receptor-Transcriptional Intermediary Factor 2 (AR-TIF2) Agonism High Content Imaging Assay for Ratio of Nucleoli Translocation and Cytoplasm (AID 2284000; active means hit-call score of the fitted dose curve at least 0.9, where 1 is the maximum;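 further: hits raise the red nucleolar to cytoplasm ratio above vehicle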)
In short: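 Read-out first: nucleolar-to-cytoplasm ratio of red (AR-RFP) signal, quantified by high-content imaging in U2OS cells co-expressing TIF2-GFP. Activity is scored as signal increase over DMSO. Single-point screening used 20 uM final (0.2% DMSO).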

[3] = CCTE_Harrill_HTTr_Viability_MCF7: CCTE's 6-hour Cell Viability Assessment for the High-Throughput Transcriptomics (HTTr) Platform, in MCF-7 cells cultured in DMEM + 10% fetal bovine serum, Harrill Lab (AID 2284010)
In short: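 Cells were dosed with chemicals in an eight-point dilution series, imaged 6 hours later for propidium iodide uptake, and the endpoint was analyzed by bidirectional fitting against DMSO as negative control.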

[4] = CCTE_Harrill_HTTr_Apoptosis_MCF7: CCTE's 6-hour Apoptosis Assessment for the High-Throughput Transcriptomics (HTTr) Platform, in MCF-7 cells cultured in DMEM + 10% fetal bovine serum, Harrill Lab (AID 2284011)
In short: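 Cells are dosed with test chemicals at eight concentrations and imaged 6 hours later for caspase-3/7 activity using a green fluorogenic detection reagent. Activity is fitted in both directions against DMSO controls.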

[5] = CCTE_Simmons_MITO_basal_resp_rate: CCTE's HepG2 Seahorse XF Respirometric Screening Assay at Basal Respiratory State, Simmons Lab (AID 2284001); conditions: actives raise or lower the signal
In short: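 HepG2 respirometry; 7-pt titration 125 nM–100 uM final; kinetic OCR at 6 min intervals for 72 min; n=3 biological, technical singles; DMSO baseline, gain or loss fit; fenpyroximate (decrease) and 2,4-DNP (increase) controls.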

[6] = CCTE_Simmons_MITO_max_resp_rate: CCTE's HepG2 Seahorse XF Respirometric Screening Assay at Maximal Respiratory State [uncoupled], Simmons Lab (AID 2284002); conditions: actives raise or lower the signal
In short: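 Maximal respiration in HepG2 cells is recorded as OCR by Seahorse XF following FCCP injection. Compounds span 125 nM–100 uM final; activity is called in either direction against DMSO.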

[7] = CCTE_Simmons_MITO_inhib_resp_rate: CCTE's HepG2 Seahorse XF Respirometric Screening Assay at Inhibited Respiratory State [full ETC block], Simmons Lab (AID 2284006); conditions: actives raise or lower the signal
In short: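 Compound injected onto HepG2 cells (125 nM–100 uM final, 7 points); FCCP then rotenone/antimycin A added. Oxygen consumption read every 6 min (3 min mix, 3 min measure) for 72 min. Inhibited-state OCR fitted against DMSO.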

[8] = CCTE_Shafer_MEA_acute_spike_number: CCTE's Neural Acute Assay for Total Number of Spikes, Shafer Lab (AID 2284008);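 on AC50: curve fitted for decrease in spike count so AC50 reflects inhibitors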
In short: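 Cortical neurons from rat, matured to DIV 13 or 15 on microelectrode arrays, are recorded at 37 C before and during 40-min exposure to 0.03-40 uM compound. Wells need >/= 10 active electrodes.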

[9] = CCTE_Shafer_MEA_acute_firing_rate_mean: CCTE's Neural Acute Assay for Mean Firing Rate, Shafer Lab (AID 2284009);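 further: analyzed for loss of signal so actives lower firing rate relative to DMSO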
In short: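 Percent change in well-mean firing rate was derived from extracellular spikes detected at 8x rms noise (300-5000 Hz band-pass) before and after a 40-min compound exposure. Cultures were primary rat cortical neurons, tested at 0.03-40 uM.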

[10] = CCTE_Simmons_MITO_viability: CellTiter-Glo Viability Assessment for CCTE's HepG2 Seahorse XF Respirometric Screening Assay [post-hoc], Simmons Lab (AID 2284007; active means hit-call score of the fitted dose curve at least 0.9, where 1 is the maximum;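 on AC50: cells exposed to chemical for 90 min before the ATP read; actives lower ATP signal relative to DMSO baseline meaning reduced viability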)
In short: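 After the Seahorse oxygen-consumption sequence (basal, FCCP, rotenone/antimycin A; 72 min total), HepG2 viability was scored as ATP content by bioluminescence. Chemicals ran at seven concentrations up to 100 uM final for 90 min.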

Measured: AC50

O=[N+]([O-])c1c(Cl)c(Cl)c(Cl)c(Cl)c1Cl
inactive: [1] | [2] | [3] | [4]

CC[C@H](C)[C@H]1O[C@]2(C=C[C@@H]1C)C[C@@H]1C[C@@H](C/C=C(\C)[C@@H](O[C@H]3C[C@H](OC)[C@@H](O[C@H]4C[C@H](OC)[C@@H](O)[C@H](C)O4)[C@H](C)O3)[C@@H](C)/C=C/C=C3\CO[C@@H]4[C@H](O)C(C)=C[C@@H](C(=O)O1)[C@]34O)O2 (tested in a mixture with another compound)
active: [5] 24.7 µM | [6] 18 µM | [8] 0.0048 µM | [9] 0.00477 µM
inactive: [7] | [3] | [4]

CCC(C)(NC(=O)c1cc(Cl)c(C)c(Cl)c1)C(=O)CCl (stereo unspecified)
inactive: [5] | [6] | [7] | [3] | [4]

CCOCN(C(=O)CCl)c1c(C)cccc1CC
inactive: [5] | [6] | [7] | [10] | [3] | [4]

O=[N+]([O-])/N=C1\NCCN1Cc1ccc(Cl)nc1
inactive: [2] | [8] | [9] | [3] | [4]

CC1(c2ccc(Oc3ccccc3)cc2)OC(=O)N(Nc2ccccc2)C1=O (stereo unspecified)
active: [5] 4.7 µM | [6] 3.04 µM
inactive: [7] | [10] | [3] | [4]

C#CCN1C(=O)COc2cc(F)c(N3C(=O)C4=C(CCCC4)C3=O)cc21
inactive: [1] | [2] | [7] | [10] | [3] | [4]
active: [5] 64.9 µM | [6] 53.1 µM

CCC(C)(C)C(=O)OC1=C(c2ccc(Cl)cc2Cl)C(=O)OC12CCCCC2
inactive: [1] | [2] | [8] | [9] | [3] | [4]

Oc1cc(Cl)ccc1Oc1ccc(Cl)cc1Cl
inactive: [5] | [7] | [10] | [3] | [4]
active: [5] 21 µM | [6] 19.3 µM | [8] 1.89 µM | [9] 1.89 µM

CCC(C)Nc1c([N+](=O)[O-])cc(C(C)(C)C)cc1[N+](=O)[O-] (stereo unspecified)
inactive: [5] | [6] | [7] | [10] | [8] | [9] | [3] | [4]

Oc1ccc(Cl)cc1Cc1ccccc1
inactive: [7] | [10] | [3] | [4]
active: [1] 7.42 µM | [5] 18.3 µM and 24 µM | [6] 32.8 µM and 41.5 µM | [8] 1.07 µM | [9] 1.08 µM

COP(=S)(OC)Oc1ccc([N+](=O)[O-])cc1
inactive: [5] | [6] | [7] | [10] | [3] | [4]

CCCN(CCC)c1c([N+](=O)[O-])cc(C(F)(F)F)cc1[N+](=O)[O-]
active: [8] 8.55 µM
inactive: [1] | [2] | [9] | [3] | [4]

CC(C)(C)C(O)/C(=C\c1ccc(Cl)cc1Cl)n1cncn1 (stereo unspecified)
active: [5] 15.8 µM | [6] 21.1 µM
inactive: [7] | [10] | [3] | [4]

Cc1[nH]c(=O)n(C(C)(C)C)c(=O)c1Cl
inactive: [2] | [3] | [4]

C[C@H]1[C@H](c2ccc(Cl)cc2)SC(=O)N1C(=O)NC1CCCCC1
inactive: [1] | [2] | [3] | [4]
active: [8] 13 µM | [9] 13.1 µM

N#Cc1c(Cl)c(Cl)c(Cl)c(C#N)c1Cl
inactive: [6] | [7] | [8] | [9] | [3] | [4]
active: [5] 22.9 µM | [10] 20 µM

O=S1OCC2C(CO1)C1(Cl)C(Cl)=C(Cl)C2(Cl)C1(Cl)Cl (stereo unspecified)
inactive: [1] | [8] | [9] | [3] | [4]

O=C(O)COc1ccc(Cl)cc1Cl
inactive: [5] | [6] | [7] | [3] | [4]

O=C(O)CCCOc1ccc(Cl)cc1Cl
active: [5] 32.5 µM
inactive: [2] | [6] | [7] | [8] | [9] | [3] | [4]

CCOC1Oc2ccc(OS(C)(=O)=O)cc2C1(C)C (stereo unspecified)
inactive: [2] | [10] | [3] | [4]
active: [5] 33.5 µM | [6] 35.3 µM | [7] 33.9 µM

CCCN(CCOc1c(Cl)cc(Cl)cc1Cl)C(=O)n1ccnc1
inactive: [7] | [3] | [4]
active: [5] 11.2 µM | [6] 18 µM | [10] 13.6 µM | [8] 1.26 µM | [9] 1.24 µM
